From PubChem
This is a sample that favours compounds with a hit; in the whole collection about 7.4% have one here.
DAT uptake mod: modulates human dopamine transporter uptake under cocaine; Q01959; 110,000 compounds, 1.3% hits; B-score at 10 µM; LLC-PK1 hDAT cells, [14C]-dopamine uptake with cocaine IC80; actives deviate in either direction;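 active = Z score or B-score, a plate-position-corrected score, falls beyond the plate's 99.7% confidence bounds, in either direction; inactive = both scores lie inside the 99.7% bounds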;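 also: scored against the spread of the other compound wells on the same plate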
D1 allo mod: allosteric modulators of human D1 dopamine receptor. B-score at 10 µM. 58,000 compounds, 5.9% hits. HEK293 D1, CRE-luciferase, dopamine EC30 potentiation; actives deviate in either direction. AID 641;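 active = luminescence count or its row- and column-corrected plate score outside the 99.7% band of the plate's sample wells, on either side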
FXIIa inh mix: blocks human factor XIIa in pooled compound mixtures; inhibition, % at 5 µM; purified FXIIa, fluorogenic substrate; AID 684; 62,000 compounds, 0.2% hits; P00748;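 also: 0% = enzyme without compound and 100% = no enzyme blank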
FXIa inh mix: factor XIa (human) inhibition, mixture screen. P03951. purified FXIa, fluorogenic substrate, pooled mixtures. inhibition, % at 5 µM. 62,000 compounds, 0.19% hits. AID 680;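 also: each value is inhibition by a whole ten-compound pool holding the compound; 0% = enzyme with no mixture and 100% = wells lacking enzyme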
M1 ag: agonists of M1 muscarinic receptor. B-score at 10 µM. CHO-M1 cells, Fluo-4 calcium fluorescence, agonist mode; active compounds read high. 64,000 compounds, 3% hits;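 active = fluorescence rise, raw or as B-score row- and column-corrected plate score, outside the 99.7% band of its plate's samples, either direction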
M1 antag: blocks the rat M1 muscarinic receptor response to acetylcholine. CHO-M1 cells, Fluo-4 calcium, ACh EC80 antagonist mode; active compounds read low. 64,000 compounds, 3.4% hits. P08482. B-score at 10 µM. AID 628;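 active = calcium fluorescence response, raw or row-and-column corrected B-score, differing from the plate sample mean either way at a set confidence level, mostly lower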
D1 PAM confirm: confirmation of human D1 dopamine receptor allosteric modulators; shares compounds with D1 allo mod; HEK293 D1 CRE-luciferase, dopamine EC30 potentiation; active compounds read high; luminescence at 10 µM; 2,200 compounds, 88% hits; AID 642;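 active = luminescence in either of two replicates above the same-plate mean plus 3 SD of the low-dose dopamine control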
D1 ag no DA: activates D1 CRE-luciferase signal without dopamine present. shares compounds with D1 allo mod. HEK293 D1 CRE-luciferase, luminescence, no dopamine; active compounds read high. luminescence at 10 µM. 1,900 compounds, 0.8% hits. AID 646; in the data active = luminescence above about 3900
Isoprot counter: alters isoproterenol CRE-luciferase response in HEK293 cells. 2,200 compounds, 63% hits. shares compounds with D1 allo mod. HEK293 D1 CRE-luciferase, isoproterenol EC30 counter-screen. calls only at 10 µM;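 active = luminescence in either replicate above plate mean of wells with a partly effective reference agonist dose plus 3 SD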;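 also: isoproterenol raises cAMP through native beta-adrenoceptor Gs so signal bypasses D1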
An asterisk follows results filed as active. Rule as the data show it, unless noted: active = inhibition above about 20% (passing the limit was not always enough); inactive = the rest.

For CCNC(=O)COC(=O)c1ccc(S(=O)(=O)N2CCCCCC2)cc1 the results were DAT uptake mod -0.079, FXIIa inh mix 5, FXIa inh mix 7, M1 ag -0.065 and M1 antag -0.096.
CCN(CC)CC(=O)n1c2c(c3ccccc31)CCCC2 was read as DAT uptake mod -0.11, D1 allo mod -0.33, FXIIa inh mix 4, FXIa inh mix 6, M1 ag 0.8 and M1 antag 0.00065.
Screening COc1cc(OC)cc(C(=O)OCn2nnc3ccccc3c2=O)c1 returned DAT uptake mod -0.9, FXIIa inh mix 1, FXIa inh mix 5, M1 ag -0.079 and M1 antag -0.08.
COC(=O)Nc1c(-c2ccccc2)nc2ccc(C)cn12 was read as DAT uptake mod 0.44, D1 allo mod 3.1*, FXIIa inh mix -21, FXIa inh mix 7, M1 ag 0.14, M1 antag 0.15, D1 PAM confirm 6300, D1 ag no DA 1728 and Isoprot counter inactive.
For CCOC(=O)c1nnn(-c2ccccc2C#N)c1C the results were DAT uptake mod 0.48, D1 allo mod -0.67, FXIIa inh mix -2, FXIa inh mix -4, M1 ag -0.85 and M1 antag 0.00063.
`CCCN(CCC)c1nc2ccccc2nc1C(C#N)C(=O)OC(C)COC` (configuration not stated) gave DAT uptake mod -0.15, M1 ag 1.1 and M1 antag 0.88.
Screening CCOC(=O)CC(=O)CSc1nc(C)nc2c1oc1ccccc12 returned DAT uptake mod -0.098, D1 allo mod 1.8, FXIIa inh mix 7, FXIa inh mix 6, M1 ag -0.42 and M1 antag -0.36.
For CCOC(=O)c1sc(NC(=O)COC(=O)Cn2cnc3ccccc32)c(C(=O)OCC)c1C the results were D1 allo mod 5*, FXIIa inh mix 4, FXIa inh mix 10, M1 ag 0.65, M1 antag -0.099, D1 PAM confirm 9720*, D1 ag no DA 1652 and Isoprot counter inactive.
Cn1c(-c2ccc(F)cc2)cnc1NCc1cccc(F)c1 was read as DAT uptake mod 0.41.
`CCc1c(C)c(C#N)c2nc3ccccc3n2c1N(C)C` gave DAT uptake mod 0.06, D1 allo mod 4.9*, FXIIa inh mix 3, FXIa inh mix 3, M1 ag 1.1, M1 antag 2.3*, D1 PAM confirm 9428*, D1 ag no DA 1532 and Isoprot counter active.
`N#Cc1nc(-c2ccccc2Cl)oc1N1CCOCC1` gave DAT uptake mod 0.025, D1 allo mod 4.8*, FXIIa inh mix 4, FXIa inh mix 2, M1 ag 0.26, M1 antag -0.045, D1 PAM confirm 7844*, D1 ag no DA 1764 and Isoprot counter inactive.
`CC1CCN(c2nc(-c3ccncc3)nc3ccccc23)CC1` gave DAT uptake mod 0.93, D1 allo mod 3.9*, FXIIa inh mix 12, FXIa inh mix 5, M1 ag -0.88, M1 antag -0.68, D1 PAM confirm 9916*, D1 ag no DA 1776 and Isoprot counter active.
Screening COc1ccc(C(=O)c2oc3ccccc3c2N)cc1 returned DAT uptake mod 0.22, D1 allo mod 2.7, FXIIa inh mix 1, FXIa inh mix 3, M1 ag 0.12 and M1 antag -1.2.
Screening O=C(CC(=O)NC1CCCCC1)N/N=C/c1ccc(Cl)cc1 returned DAT uptake mod -0.074.
For CCOC(=O)c1ccc(CSc2nnc(N)s2)cc1 the results were DAT uptake mod 0.68, D1 allo mod 3.7*, FXIIa inh mix 11, FXIa inh mix 8, M1 ag -0.45, M1 antag 0.22, D1 PAM confirm 10844* and Isoprot counter active.
`CC1CCN(c2ccc(/C=N/n3nnnc3N)cc2[N+](=O)[O-])CC1` gave DAT uptake mod -0.012.
